Laboratory results published in article PMC5540273 (PLoS ONE, 2017).

System: TSSK3
Conditions: concentration: 1 μM,replicates: in singlicate; n = 1
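Note: KINOMEscan kinase panel screen.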

Row | SMILES | %Inh
1 | CS(=O)(=O)Nc1ccc(-c2ccnc3[nH]ccc23)cc1 [GSK993273] | 26%
2 | O=C(NCC1CC1)c1ccc(-c2cc(C(=O)NC3CC3)ccc2F)cc1 [GW810445] | 0%
3 | Cc1cccc2c(-c3ccncc3)c(-c3ccc(F)cc3)nn12.Cl [GW461487] | 15%
4 | Cn1ccc2ncnc(Oc3ccc(NC(=O)Nc4cnn(C(C)(C)C)c4)c(Cl)c3)c21 | 7%
5 | Cn1cc(-c2cccc3c(N)c(C(N)=O)nnc23)cn1 | 0%
6 | C[C@@H]1CCN(C(=O)N2CCCC2)C[C@@H]1N(C)c1ncnc2[nH]ccc12 | 4%
7 | Cl.Nc1n[nH]c2cc(-c3ccccn3)ccc12 [GSK2189892] | 8%
8 | Cl.c1ccc(Oc2ccc(Nc3ccnc4cc(-c5ccc(CN6CCNCC6)o5)ccc34)cc2)nc1 [GW567142] | 5%
9 | CCNCC(Cc1ccccc1)NC(=O)c1cc(Br)c(-c2ccnc3[nH]ccc23)s1.Cl.Cl (centres unmarked) [GSK1383280] | 13%
10 | Cc1ccc(Nc2ccnc(Nc3ccc4c(c3)CS(=O)(=O)C4)n2)cc1O.Cl [GW579362] | 27%
11 | COc1cccc(C2=C(Nc3cccc(Cl)c3)C(=O)NC2=O)c1 [SB-341556] | 6%
12 | CCN1CCN(CCCC(=O)Nc2n[nH]c3nc(-c4ccc(O)cc4)c(Br)cc23)CC1 [SB-731579] | 0%
13 | CSc1nccc(-c2c(-c3ccc(F)cc3)ncn2CCCN2CCOCC2)n1.Cl [SB-217146] | 0%
14 | COc1cc2nccc(Nc3ccc(Oc4ccccc4)cc3)c2cc1OC.Cl [GI261656] | 11%
15 | CS(=O)c1ccc(-c2coc3ccc(-c4n[nH]c(=O)o4)cc23)cc1 (centres unmarked) | 0%
16 | Cn1ccc2ncnc(Oc3ccc(NC(=O)Nc4ccnc(C(F)(F)F)c4)c(Cl)c3)c21 | 0%
17 | CN1CCN(CCCNc2nccc(-c3c(-c4ccc(F)cc4)nn4cc(C(N)=O)ccc34)n2)CC1 [GW622475] | 24%
18 | O=C(NOCC1CC1)c1cc(Br)c(F)c(F)c1Nc1ccc(I)cc1Cl | 9%
19 | COc1cccc(CNC(=O)NC2CCN(c3ccnc(Nc4cc(OC)c(OC)c(OC)c4)n3)C2)c1 (centres unmarked) [GSK1379765] | 18%

Row | SMILES | %Inh
20 | COc1cc(Nc2nccc(N3CCC(NC(=O)c4cccc(C#N)c4)C3)n2)cc(OC)c1OC (centres unmarked) [GSK1379751] | 7%
21 | COC(=O)c1cccc(NC(=O)NC2CCN(c3ccnc(NCc4ccc(F)cc4)n3)CC2)c1 [GSK1379860] | 11%
22 | Cn1ccc2ncnc(Oc3ccc(NC(=O)Nc4cc(C(C)(C)C)on4)c(Cl)c3)c21 | 3%
23 | O=C1NCCc2[nH]c(-c3ccncc3)cc21 | 0%
24 | Nc1nccc(-c2ccc3c(N)n[nH]c3c2)n1 [GSK1034945] | 27%
25 | CC(=O)Nc1ccc(-c2cc3ncnc(SCC(=O)O)c3s2)cc1 | 0%
26 | NC(=O)c1ccc(-c2cc3ncnc(SCC(=O)O)c3s2)cc1 | 0%
27 | Cc1cccc(-c2nc(Nc3ccncc3)c3sccc3n2)n1 [GW869641] | 24%
28 | Cn1ccc2ncnc(Oc3ccc(NC(=O)Nc4cncc(C(F)(F)F)c4)c(Cl)c3)c21 | 0%
29 | OCCn1cc(-c2cnc3nnn(Cc4ccc5ncccc5c4)c3n2)cn1 | 0%
30 | C[C@@H]1CNc2c(sc3ccc4nc(-c5ccc(O)cc5)ccc4c23)C(=O)N1 | 4%
31 | FC(F)(F)c1cc(Br)cc(Nc2nccc(-c3cnn4ncccc34)n2)c1 [GW810578] | 5%
32 | NC(=O)Nc1sc(-c2ccc(F)cc2)cc1C(N)=O [GW789449] | 0%
33 | c1ccc(Oc2ccc(Nc3ccnc4ccc(-c5ccccn5)cc34)cc2)cc1 [GW407034] | 19%
34 | CCn1c(-c2nonc2N)nc2cncc(CNC3CCNCC3)c21.Cl [SB-747651] | 6%
35 | CN(c1ccccc1CNc1nc(Nc2ccc3c(c2)CC(=O)N3)ncc1C(F)(F)F)S(C)(=O)=O | 0%
36 | Cc1ccc(C(=O)Nc2ccc(Oc3ccc4nc(NC(=O)C5CC5)cn4c3)c(F)c2)c(=O)n1-c1ccccc1 | 0%
37 | C[C@@H](Oc1cc(-n2cnc3ccc(-c4ccncc4)cc32)sc1C(N)=O)c1ccccc1Cl [GSK483724] | 17%

System: TTK
Conditions: concentration: 1 μM,replicates: in singlicate; n = 1

Row | SMILES | %Inh
38 | CS(=O)(=O)Nc1ccc(-c2ccnc3[nH]ccc23)cc1 [GSK993273] | 60%
39 | O=C(NCC1CC1)c1ccc(-c2cc(C(=O)NC3CC3)ccc2F)cc1 [GW810445] | 12%
40 | Cc1cccc2c(-c3ccncc3)c(-c3ccc(F)cc3)nn12.Cl [GW461487] | 0%
41 | Cn1ccc2ncnc(Oc3ccc(NC(=O)Nc4cnn(C(C)(C)C)c4)c(Cl)c3)c21 | 4%
42 | Cn1cc(-c2cccc3c(N)c(C(N)=O)nnc23)cn1 | 1%
43 | C[C@@H]1CCN(C(=O)N2CCCC2)C[C@@H]1N(C)c1ncnc2[nH]ccc12 | 89%
44 | Cl.Nc1n[nH]c2cc(-c3ccccn3)ccc12 [GSK2189892] | 14%
45 | Cl.c1ccc(Oc2ccc(Nc3ccnc4cc(-c5ccc(CN6CCNCC6)o5)ccc34)cc2)nc1 [GW567142] | 0%
46 | CCNCC(Cc1ccccc1)NC(=O)c1cc(Br)c(-c2ccnc3[nH]ccc23)s1.Cl.Cl (centres unmarked) [GSK1383280] | 67%
47 | Cc1ccc(Nc2ccnc(Nc3ccc4c(c3)CS(=O)(=O)C4)n2)cc1O.Cl [GW579362] | 81%
48 | COc1cccc(C2=C(Nc3cccc(Cl)c3)C(=O)NC2=O)c1 [SB-341556] | 13%
49 | CCN1CCN(CCCC(=O)Nc2n[nH]c3nc(-c4ccc(O)cc4)c(Br)cc23)CC1 [SB-731579] | 0%
50 | CSc1nccc(-c2c(-c3ccc(F)cc3)ncn2CCCN2CCOCC2)n1.Cl [SB-217146] | 0%
51 | COc1cc2nccc(Nc3ccc(Oc4ccccc4)cc3)c2cc1OC.Cl [GI261656] | 0%
52 | CS(=O)c1ccc(-c2coc3ccc(-c4n[nH]c(=O)o4)cc23)cc1 (centres unmarked) | 0%
53 | Cn1ccc2ncnc(Oc3ccc(NC(=O)Nc4ccnc(C(F)(F)F)c4)c(Cl)c3)c21 | 0%
54 | CN1CCN(CCCNc2nccc(-c3c(-c4ccc(F)cc4)nn4cc(C(N)=O)ccc34)n2)CC1 [GW622475] | 8%
55 | O=C(NOCC1CC1)c1cc(Br)c(F)c(F)c1Nc1ccc(I)cc1Cl | 0%
56 | COc1cccc(CNC(=O)NC2CCN(c3ccnc(Nc4cc(OC)c(OC)c(OC)c4)n3)C2)c1 (centres unmarked) [GSK1379765] | 22%

Row | SMILES | %Inh
57 | COc1cc(Nc2nccc(N3CCC(NC(=O)c4cccc(C#N)c4)C3)n2)cc(OC)c1OC (centres unmarked) [GSK1379751] | 0%
58 | COC(=O)c1cccc(NC(=O)NC2CCN(c3ccnc(NCc4ccc(F)cc4)n3)CC2)c1 [GSK1379860] | 0%
59 | Cn1ccc2ncnc(Oc3ccc(NC(=O)Nc4cc(C(C)(C)C)on4)c(Cl)c3)c21 | 2%
60 | O=C1NCCc2[nH]c(-c3ccncc3)cc21 | 1%
61 | Nc1nccc(-c2ccc3c(N)n[nH]c3c2)n1 [GSK1034945] | 0%
62 | CC(=O)Nc1ccc(-c2cc3ncnc(SCC(=O)O)c3s2)cc1 | 0%
63 | NC(=O)c1ccc(-c2cc3ncnc(SCC(=O)O)c3s2)cc1 | 13%
64 | Cc1cccc(-c2nc(Nc3ccncc3)c3sccc3n2)n1 [GW869641] | 27%
65 | Cn1ccc2ncnc(Oc3ccc(NC(=O)Nc4cncc(C(F)(F)F)c4)c(Cl)c3)c21 | 0%
66 | OCCn1cc(-c2cnc3nnn(Cc4ccc5ncccc5c4)c3n2)cn1 | 0%
67 | C[C@@H]1CNc2c(sc3ccc4nc(-c5ccc(O)cc5)ccc4c23)C(=O)N1 | 9%
68 | FC(F)(F)c1cc(Br)cc(Nc2nccc(-c3cnn4ncccc34)n2)c1 [GW810578] | 41%
69 | NC(=O)Nc1sc(-c2ccc(F)cc2)cc1C(N)=O [GW789449] | 32%
70 | c1ccc(Oc2ccc(Nc3ccnc4ccc(-c5ccccn5)cc34)cc2)cc1 [GW407034] | 1%
71 | CCn1c(-c2nonc2N)nc2cncc(CNC3CCNCC3)c21.Cl [SB-747651] | 0%
72 | CN(c1ccccc1CNc1nc(Nc2ccc3c(c2)CC(=O)N3)ncc1C(F)(F)F)S(C)(=O)=O | 99.5%
73 | Cc1ccc(C(=O)Nc2ccc(Oc3ccc4nc(NC(=O)C5CC5)cn4c3)c(F)c2)c(=O)n1-c1ccccc1 | 17%
74 | C[C@@H](Oc1cc(-n2cnc3ccc(-c4ccncc4)cc32)sc1C(N)=O)c1ccccc1Cl [GSK483724] | 34%
